The results in this text go back to the supplement of paper PMC10498489.

Hit rate of the full screen: of about 2,300 compounds, about 330 (14%) showed activity.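 How the source made its calls: active = median modified Z-score above 1.96; inactive = 1.96 or below.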 The list is a sample of the results.

For this test, the system named is HepG2 Srxn1-GFP reporter cells (+30 nM CDDO-Me). Kind of test: Srxn1-GFP intensity median modified Z-score relative to plate median; higher = stronger NRF2 / oxidative stress reporter activation, active = hit call of the paper. The conditions noted are these: 10 µM; exposure time: 24h. The procedure, abridged:
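The modified Z-score of GFP intensity was computed per plate, and the median over replicates is reported. HepG2 Srxn1-GFP BAC reporter cells in three replicate plates were treated for 24 h with compound at 10 μM plus an NRF2 activator at 30 nM (≤0.1% DMSO). Per-cell cytoplasmic GFP came from confocal images, excluding those with under 100 cells, and scaling used 1.4826 × median absolute deviation.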
As to `CCN(C)C(=O)Oc1cccc([C@H](C)N(C)C)c1` [euspeclibcmpd2067], the “Srxn1-GFP intensity median modified Z-score” value is -0.306 (inactive).
With `COC[C@]12CN(C=O)C3[C@@H]4[C@H](OC)C1[C@]3(C1CC3(O)C(OC)C(O)[C@]4(OC(C)=O)C1C3OC(=O)c1ccccc1)[C@@H](OC)C[C@H]2O` (some centres not stated) [euspeclibcmpd1413] the figure was -0.00565 (inactive).
In the case of `COc1cc2c(cc1O)CC1c3c(cc(O)c(OC)c3-2)CCN1C` (configuration not stated) [euspeclibcmpd1326] it was -0.347 (inactive).
With `COc1ccc2c(c1O)-c1c(OC)c(OC)cc3c1[C@H](C2)N(C)CC3` [euspeclibcmpd1537] the figure was -0.343 (inactive); with `COc1cc2c3cc1Oc1c(OC)c(OC)cc4c1[C@@H](Cc1cccc(c1)Oc1ccc(c(O)c1)C[C@@H]3N(C)CC2)N(C)CC4` [euspeclibcmpd1812], 2.31 (active).
For the compound `O=C(NC(O)C(Cl)(Cl)Cl)NC(O)C(Cl)(Cl)Cl` (configuration not stated) [euspeclibcmpd2304], the “Srxn1-GFP intensity median modified Z-score” value is 0.189 (inactive).
In the case of `c1ccc2nc(N3CCNCC3)ccc2c1` [euspeclibcmpd578] it was -0.285 (inactive); in that of `C[C@@H]1CC(Cl)CCC1C(=O)OC(C)(C)C` (some centres not stated) [euspeclibcmpd1756], -0.159 (inactive).
In the case of `CNC(C)(C)Cc1ccccc1` [euspeclibcmpd691] it was 0.194 (inactive); in that of `C[N+]1(C)CCc2cc3c(cc2[C@H]1C1OC(=O)c2c1ccc1c2OCO1)OCO3` (some centres not stated) [euspeclibcmpd1466], 2.41 (active); in that of `CN1CCc2cc3c(cc2[C@H]1C1OC(=O)c2c1ccc1c2OCO1)OCO3` (some centres not stated) [euspeclibcmpd1552], -0.0938 (inactive).
With `C#CCN(C)C(C)Cc1ccccc1` (configuration not stated) [euspeclibcmpd993] the figure was -0.386 (inactive); with `CCC1(CO)C(=O)NC(=O)NC1=O`, 1.07 (inactive); with `COc1cc2occc2c2oc(=O)ccc12` [euspeclibcmpd1717], -0.121 (inactive).
Turning to `NCC(=O)c1ccccc1` [euspeclibcmpd1673], the “Srxn1-GFP intensity median modified Z-score” value is 3.04 (active).
Take `NCCc1ccccc1` [euspeclibcmpd2078]: the “Srxn1-GFP intensity median modified Z-score” value is 0.0184 (inactive).
Turning to `O=C(O)Cc1ccccc1` [euspeclibcmpd2440], the “Srxn1-GFP intensity median modified Z-score” value is -0.295 (inactive).
In the case of `C[N+]1([O-])C2CCC1CC(OC(=O)C(CO)c1ccccc1)C2` (configuration not stated) [euspeclibcmpd2322] it was -0.247 (inactive); in that of `C=CCC1(C(C)CCC)C(=O)NC(=S)NC1=O` (configuration not stated) [euspeclibcmpd2148], -0.0652 (inactive).
With `O=P1(NCCBr)OCCCN1CCCl` (configuration not stated), the “Srxn1-GFP intensity median modified Z-score” value is 0.805 (inactive).
For `CNCC(O)c1ccc(O)cc1` (configuration not stated) [euspeclibcmpd1199], the “Srxn1-GFP intensity median modified Z-score” value is 0.983 (inactive).
In the case of `COC(=O)C1=CO[C@@H](C)C2CN3CC[C@]4(C(=O)Nc5ccccc54)C3C[C@H]12` (some centres not stated) [euspeclibcmpd2321] it was -0.26 (inactive); in that of `CCCN(CCC)CCc1cccc2[nH]c(O)cc12` [euspeclibcmpd2384], -0.25 (inactive); in that of `CCN(C(C)=O)c1cccc(-c2ccnc3c(C#N)cnn23)c1` [euspeclibcmpd886], -0.312 (inactive).
Turning to `CC1(C)C(C=C(Cl)Cl)C1C(=O)OCc1cccc(Oc2ccccc2)c1` (configuration not stated) [euspeclibcmpd989], the “Srxn1-GFP intensity median modified Z-score” value was -0.481 (inactive).
Regarding `CC(N)Cc1ccc(O)cc1` (configuration not stated) [euspeclibcmpd2033], the “Srxn1-GFP intensity median modified Z-score” value was -0.0916 (inactive).
In the case of `O=C1C=CC(=O)c2ccccc21` [euspeclibcmpd1754] it was 32.6 (active); in that of `O=C1c2ccccc2C(=O)c2ccccc21` [euspeclibcmpd2403], -0.277 (inactive); in that of `O=C1C(=O)c2ccccc2-c2ccccc21`, 0.845 (inactive).
In the case of `O=c1c(O)c(-c2ccc(O)c(O)c2)oc2c(O)c(O)cc(O)c12` [euspeclibcmpd1684] it was -0.455 (inactive).
With `C[C@]12CCC3C(CC[C@H]4C[C@@H](O)CC[C@]34C)C1CCC2=O` (some centres not stated) [euspeclibcmpd2371] the figure was -0.083 (inactive); with `N[C@H](CO)Cc1ccccc1` [euspeclibcmpd1743], -0.578 (inactive); with `O=[N+]([O-])c1cc([As](=O)(O)O)ccc1O` [euspeclibcmpd2449], 14.6 (active).
On to `O=[N+]([O-])c1ccc([As](=O)(O)O)cc1` [euspeclibcmpd2468], for which the “Srxn1-GFP intensity median modified Z-score” value was 0.0717 (inactive).
In the case of `CC(=O)Nc1cc([As](=O)(O)O)ccc1O` [euspeclibcmpd2446] it was 0.0429 (inactive); in that of `c1cncc(C2=NCCC2)c1` [euspeclibcmpd2209], 0 (inactive); in that of `COc1ccc(/C=C/c2cc(O)cc(O)c2)cc1` [euspeclibcmpd1373], 0.31 (inactive).
